Consider twelve molecules from the supplement of paper PMC10105736.

Values without a mark were called inactive.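 The calls were made as follows: active = MAPPIT score above the 99th percentile of random reference set scores in the same batch; inactive = at or below it.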

Experiment in all cases: MAPPIT interaction score (arbitrary units); higher = stronger binary interaction signal, active = hit call of the paper
The target of one test is corto. Conditions: pair source set: Lit-BM-16.
Another test has as its target cpa. The settings on record: MAPPIT configuration: N-N; pair source set: Lit-BM-16.
Another test addresses cic. Conditions: pair source set: Lit-BM-16.
Another test has as its target rl. The settings on record: MAPPIT configuration: N-N; pair source set: Curagen_high_conf.
The target of a further test is eIF3f1. Conditions: MAPPIT configuration: N-N; pair source set: Lit-BM-16.
A further test deals with e(y)2. The settings on record: MAPPIT configuration: N-N; pair source set: screen_2.
The next test deals with dnd. Conditions: MAPPIT configuration: N-N; pair source set: screen_2.
Another test has as its target cathD. The settings on record: MAPPIT configuration: N-N; pair source set: DPIM.
A further test has as its target dimm. Conditions: MAPPIT configuration: N-N; pair source set: DPIM.
A further test addresses dgt4. Conditions: MAPPIT configuration: N-N; pair source set: Lit-BM-16.
For the next test, the target named is bru3. The settings on record: MAPPIT configuration: N-N; pair source set: DPIM.
Another test deals with cactin. Conditions: MAPPIT configuration: N-N; pair source set: RRS.
Another test concerns the target dre4. Conditions: MAPPIT configuration: N-N; pair source set: Lit-BM-16.
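Also: HEK293T cells with Epo stimulation, STAT-responsive firefly luciferase reporter, fold induction versus unstimulated cells divided by the larger fold induction of two negative controls lacking either bait or prey.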

B1: corto (protein)
chain: MTMAACYANYDMSSLSHGMSALSALQQQQQQQQQQHSQTQQQHHHQQQQQHMYHAAVAAHQQQLLQQQQQQQHHRHHHQPANTSSSSNSRHSHAAATQTQVAAAVANSRQQQQQQQQQQQQQQQQQTASSNSNAAPAPSPQKDYSIPLHVDCSVEYELPNQPKPPAGQRVEPLLMIHPCYFRKMESQRRSPFVNNMHATARAVSSSSLSSGAALGGGGSGAAVATAPSSSAARRGARAATSAQQQQQQQQRYQQQQQQLRQQHQQMSQMSQQAHYPQQQSSLVRQHQQQQQQQQQQQRASSNQSQRQSQSQSQSQSHAANSAAAAAAQASIAAAAAGQWDQLAALAARTALTPHHMLHPHSHYAAKGSGGGAGGGKRDAMISGSYGQTAVASGKLQQSQVQQQQPQQQQQHCLPPPPWDATSMLMDRSPMATVPSNYQAGPDTNPMRLYSATPTAGAASGGSASVGGGGAVSGAGATGAVNTATDKLSGKYRQYLRSQRMHPYAAAASLNLAAAAAAAGQTSFVPFSSAATAVAATPTFQHLPQISCYNV
As for B1, the MAPPIT interaction score is 0.538 in the test with corto (MAPPIT configuration: N-C) and 0.215 with corto (MAPPIT configuration: N-N).

B2: cpb (protein)
chain: MSEMQMDCALDLMRRLPPQQIEKNLIDLIDLAPDLCEDLLSSVDQPLKIAKDKEHGKDYLLCDYNRDGDSYRSPWSNSYYPPLEDGQMPSERLRKLEIEANYAFDQYREMYYEGGVSSVYLWDLDHGFAAVILIKKAGDGSKMIRGCWDSIHVVEVQEKTTGRTAHYKLTSTAMLWLQTNKQGSGTMNLGGSLTRQQEQDANVSESSPHIANIGKMVEEMENKIRNTLNEIYFGKTKDIVNGLRSTQSLADQRQQAAMKQDLAAAILRRNVKPESN
With B2, the MAPPIT interaction score with cpa was 3.35 (active).

B3: rl (protein)
chain: MEEFNSSGSVVNGTGSTEVPQSNAEVIRGQIFEVGPRYIKLAYIGEGAYGMVVSADDTLTNQRVAIKKISPFEHQTYCQRTLREITILTRFKHENIIDIRDILRVDSIDQMRDVYIVQCLMETDLYKLLKTQRLSNDHICYFLYQILRGLKYIHSANVLHRDLKPSNLLLNKTCDLKICDFGLARIADPEHDHTGFLTEYVATRWYRAPEIMLNSKGYTKSIDIWSVGCILAEMLSNRPIFPGKHYLDQLNHILGVLGSPSRDDLECIINEKARNYLESLPFKPNVPWAKLFPNADALALDLLGKMLTFNPHKRIPVEEALAHPYLEQYYDPGDEPVAEVPFRINMENDDISRDALKSLIFEETLKFKERQPDNAP
For B3, the MAPPIT interaction score with cic (MAPPIT configuration: N-C) is 0.149; with cic (MAPPIT configuration: N-N), 0.776; in the test with rl, 0.844.

B4: eIF3m (protein)
chain: MTSHPVFIDLSLDEQVQELRKYFKKLGAEISSEKSNKGVEDDLHKIIGVCDVCFKDGEPSQIDGILNSIVSIMITIPLDRGENIVLAYCEKMTKAPNLPLGKVCLQSLWRLFNNLDTASPLRYHVYYHLVQVAKQCEQVLEVFSGVDQLKSQFANCPPSSEQMQKLYRLLHDVTKDTNLELSSKVMIELLGTYTADNACVAREDAMKCIVTALADPNTFLLDPLLSLKPVRFLEGDLIHDLLSIFVSEKLPAYVQFYEDHREFVNSQGLNHEQNMKKMRLLTFMQLAESSPEMTFETLTKELQINEDEVEPFVIEVLKTKLVRARLDQANQKVHISSTMHRTFGAPQWEQLRDLLQAWKENLSTVREGLTSVSSAQLDLARSQKLIH
As for B4, the MAPPIT interaction score in the test with eIF3f1 was 5.38 (active).

B5: Mul1 (protein)
chain: MEFLHESVALGVDLLILGLCAREYVHYKRTAKVLKAAPQYNIDGDLKSVVERQRDKKIPYAVIRGTVTPIGVPLRSSLVPSVSGVLQIVKLHEHRVTRGFAGFWTEQHKLLHESANEMPFELRNQSHGVEIVDALSAAVLDVDVVYDNYEPSNLSLFDHVFGFFSGVRQRGLQTTEEVLREGSFLTAIGELELDGDTLRMQPSNEGPLFLTTATKSTLIKRFEDAKTTTILKLVVCSTISAILVAFIAKKLYRKRKQEREEAKIRERLDTERRERRARSRPHTLSQDQLCVVCSTNPKEIILLPCGHVCLCEDCAQKISVTCPVCRGSIVSKAAAFIA
On to B5, for which the MAPPIT interaction score with e(y)2 was 5.68 (active).

B6: PrBP (protein)
chain: MGSDDQSAGDRIQKGFQINYMILRDADSGKIIWQENKDFSAPDQEHEARVPVKILDMRAVSREINFSTIESMENFRLDQKVLFKGRIMEEWFFEMGFVGANTTNTWQSTIEAAPESQMMPAKVLNGNVTIQTSFYDNETLITKSVVRLYYI
As for B6, in the test with dnd, the MAPPIT interaction score was 4.87 (active).

B7: Wdr24 (protein)
chain: MPDSVEDTSTISLRICLEGHANALALNKDNNQIALAGRSLLKVYSINSNGFTESCNMRGKNQNLSYSANDVAWSTLDSNLLATAATNGVVSVWDLSKFGRQKQLLVYNEHERTAHTVTFHSSEPNILISGSQDGTIKCFDIRSDKSINTYFCNSESVRDVKFSPHTQNIFSAVSENGTVQLWDMRKWDKCMVQFTAHYGPVYTCDWHPTRNWLATGSRDKQIKVWNMDGRPGLEHTIHTIAVVGRVKWRPERTYHIASCALVVDYSVHVWDIRRPYIPFASFNEHTNVTTGIAWQGSDSHCLLSISKDSTIYKHAFKDATRPALKANAQGASLGRFGDISFANKIKEYEPKTSGASNTKSSSFIRRKTNVAGSIQFHLDHSKMYKFMVNDTFSGYPLSESVSRPTQEHESFIGCARELVISGKKLSELCEHNAEVSKKYGKHNATTLWNFIKLFYGSNHFEPPFEHRSSFSNQKNPMNSRRATQVASDWPQQRTELGQDLNGNTPETAHEIDVANVDDDTLGSSGVEHPPTSSVILSETQIISEITFDNFELLRNGFIYVGPTECPKALAFPALHHDVQAARPQLDLKASDHEKSPPPHVPTVLKVSHVPPIPMWEPHKFVSDALMLMNDVGDVQTALTVLIALGEARKLLPIDDALVEHWFYTYVDQLHRYELWNEACEVINRSWLRSVQQLNQHSTAMHTNCGECGRPMGGKVGWYCDKCKSMQSAKCCVCGLIVRGVYAWCQGCSHGGHIEHLQKYFAKHSKCPKCGHLCAYS
In the case of B7, in the test with cathD, the MAPPIT interaction score was -0.0301.

B8: Lsm12a (protein)
chain: MAAAAASAVNAVNDCFSIGSTVVCTTCFNEEVEGEVLAFDHNTKMLILKCRSKSTEELSDIYAMNLSLCSNVQVIKECNGNFDDPQKLNLEQVKMRLRKTVERRQDYLKSKNADVSPEAQELYRAIAKQYGYNEVSWQGLNIQILNEVTISPPYRVDNVVSSSNNETSCNYIKRIIKQFFNTRPSPVPESGAAASTSSPSVSPTSSSLASGSPVPAN
For B8, the MAPPIT interaction score with dimm was -0.17.

B9: dgt6 (protein)
chain: MDRTIIAPWKAEEKEQSEKLHRKLQGLALVHPLPDELRKLIAWDMFLKPNQVAFVHVMHYLFRLLDPAEFKRRFFWPITDKKSEANFRSSTVEYLKHLNEKHQLHWANIKSYLVVMPGGMRFINFLLEFVGFVIQELIKQREKSLGLEAGTPNVSAKVMARQNAVMKEYASSYVVNLEENTALLRDKTQKIRRLMADLSADMGVPEEQLADDGFLDEFEATAALGVERVITQPTERKFDLEASLCGLKEAIDLFQVKQAENNQSKEAVEKALRGMRVLFDCDAVTEGDFYDPLGASKMDALLNGFNRISGTIAEQLDANDHYNESNAFVTTDLQALRVELSQSEVQLNNLLKKLNEPSKKDKGSANASGSARVQTLQPATPRFESVISSKFVSTPPIRIDMGGGGGRNAPVRLALQDDFNGKQFDALSNSLLAPAPPRSARKLKALDQSTGIDLNGTLNRSKINDPMQMLRTIHKNTSKVKAAPQANLSSLGSKWKQMQASFGFDEAPVPGAAVISPQTSPTDPSDPFTPLSGSECTRIERIPRTSENNTSLIAKSAAVIKVLEVSRNVLNLSTSPSGRLDALVPHTESHQQDVAPRLQLNDRTINDSLQLDPDFNIENDKNAFNVSHKFDFDQIGGEDDLQNISDSVLKDIIF
For the molecule B9, the MAPPIT interaction score with dgt4 was 4.71 (active).

B10: abs (protein)
chain: MAHVKRYRRSSKSSEEGDLDNEDYVPYVPVKERKKQHMIKLGRIVQLVSETAQPKSSSENENEDDSQGAHDVETWGRKYNISLLDQHTELKKIAEAKKLSAVEKQLREEEKIMESIAQQKALMGVAELAKGIQYEQPIKTAWKPPRYIREMSEEEREAVRHELRILVEGETPSPPIRSFREMKFPKGILNGLAAKGIKNPTPIQVQGLPTVLAGRDLIGIAFTGSGKTLVFVLPVIMFALEQEYSLPFERNEGPYGLIICPSRELAKQTHEIIQHYSKHLQACGMPEIRSCLAMGGLPVSEALDVISRGVHIVVATPGRLMDMLDKKILTLDMCRYLCMDEADRMIDMGFEEDVRTIFSFFKGQRQTLLFSATMPKKIQNFARSALVKPVTINVGRAGAASMNVTQQVEYVKQEAKVVYLLDCLQKTAPPVLIFAEKKQDVDCIHEYLLLKGVEAVAIHGGKDQEERSRAVDAYRVGKKDVLVATDVASKGLDFPNVQHVINYDMPDDIENYVHRIGRTGRSNTKGLATTLINKTTEQSVLLDLKHLLIEGKQEVPDFLDELAPETEHQHLDLGDSHGCTYCGGLGHRITECPKLEAVQNKQASNIGRRDYLSNTAADY
On to B10, for which the MAPPIT interaction score in the test with bru3 was -0.236.

B11: Gs1 (protein)
chain: MALRVAGLFLKKELVAPATQQLRLLRTGNTTRSQFLANSPNTALDKSILQRYRNLETPANRVQATYLWIDGTGENIRLKDRVLDKVPSSVEDLPDWQYDGSSTYQAHGENSDTTLKPRAIYRDPFKPGKNDVIVLCDTYSADGKPTASNKRAAFQAAIDLISDQEPWFGIEQEYTLLDVDGRPFGWPENGFPAPQGPYYCGVGADRVYARDLVEAHVVACLYAGIDFAGTNAEVMPAQWEFQIGPAGIKACDDLWVSRYILQRIAEEYGVVVTFDPKPMEGQWNGAGAHTNFSTKEMRADGGIKAIEEAIEKLSKRHERHIKAYDPKEGKDNERRLVGRLETSSIDKFSWGVANRAVSVRVPRGVATAGKGYLEDRRPSSNCDPYAVCNAIVRTCLLNE
For B11, the MAPPIT interaction score with cactin is -0.185.

B12: Ssrp (protein)
chain: MTDSLEYNDINAEVRGVLCSGRLKMTEQNIIFKNTKTGKVEQISAEDIDLINSQKFVGTWGLRVFTKGGVLHRFTGFRDSEHEKLGKFIKAAYSQEMVEKEMCVKGWNWGTARFMGSVLSFDKESKTIFEVPLSHVSQCVTGKNEVTLEFHQNDDAPVGLLEMRFHIPAVESAEEDPVDKFHQNVMSKASVISASGESIAIFREIQILTPRGRYDIKIFSTFFQLHGKTFDYKIPMDSVLRLFMLPHKDSRQMFFVLSLDPPIKQGQTRYHYLVLLFAPDEETTIELPFSEAELRDKYEGKLEKEISGPVYEVMGKVMKVLIGRKITGPGNFIGHSGTAAVGCSFKAAAGYLYPLERGFIYIHKPPLHIRFEEISSVNFARSGGSTRSFDFEVTLKNGTVHIFSSIEKEEYAKLFDYITQKKLHVSNMGKDKSGYKDVDFGDSDNENEPDAYLARLKAEAREKEEDDDDGDSDEESTDEDFKPNENESDVAEEYDSNVESDSDDDSDASGGGGDSDGAKKKKEKKSEKKEKKEKKHKEKERTKKPSKKKKDSGKPKRATTAFMLWLNDTRESIKRENPGIKVTEIAKKGGEMWKELKDKSKWEDAAAKDKQRYHDEMRNYKPEAGGDSDNEKGGKSSKKRKTEPSPSKKANTSGSGFKSKEYISDDDSTSSDDEKDNEPAKKKSKPPSDGDAKKKKAKSESEPEESEEDSNASDEDEEDEASD
Consider B12, for which the MAPPIT interaction score with dre4 was 0.764.
